Here are results for 16 molecules from PubChem BioAssay.

Inconclusive results are not listed. Activity calls are given as the source filed them.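 The calls were made as follows, unless noted: active = viability loss from added drug above about 55%, and viability with drug at most 40%, in both replicates (limit read from the data, passing the limit was not always enough); inconclusive = both conditions met in only one replicate; inactive = neither replicate meets both conditions.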

The target of assay [1] is Pantothenate synthetase (Mycobacterium tuberculosis (strain ATCC 25618 / H37Rv)) (UniProt P9WIL5). The experiment in a line: Recombinant Mtb pantothenate synthetase (PanC) inhibitors, coupled enzyme, confirmatory (AID 375; call rule not given here;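 also: 0% = full reaction with vehicle and 100% = no enzyme background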). The note with it: coupled enzyme assay; at 10 µM, stronger effect = higher value.
Chain of Pantothenate synthetase (Mycobacterium tuberculosis (strain ATCC 25618 / H37Rv)) (P9WIL5 whole entry, looked up): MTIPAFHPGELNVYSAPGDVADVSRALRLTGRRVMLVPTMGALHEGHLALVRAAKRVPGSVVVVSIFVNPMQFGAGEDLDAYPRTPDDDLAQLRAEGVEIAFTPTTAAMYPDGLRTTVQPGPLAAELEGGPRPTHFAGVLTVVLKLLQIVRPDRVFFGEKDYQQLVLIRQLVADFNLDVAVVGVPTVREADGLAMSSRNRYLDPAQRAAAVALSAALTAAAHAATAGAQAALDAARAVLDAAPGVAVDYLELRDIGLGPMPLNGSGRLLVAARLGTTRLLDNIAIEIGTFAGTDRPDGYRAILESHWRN
Assay [2] can be described thus: HUVEC growth inhibition – cell-based, human, primary screen (AID 575;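 active = viability at or below 30% in both replicate assays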;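 also: 100% = median of untreated cell wells with 0.1% DMSO on each plate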). Particulars: HUVEC proliferation, CellTiter-Glo luminescence, 72 h; at 10 µM; stronger effect = lower value. Background: Cellular ATP, detected with luciferase, serves as a proxy for viable cell number.
Assay [3] can be described thus: growth inhibitors of H69AR lung tumor, primary screen, human, duplicate replicates (AID 580;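 active = viability at or under a set limit in both replicates, limit being median viability minus 3 SD, cut at about 48% in these data, passing the limit was not always enough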;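 also: 100% = mean luminescence of untreated wells and 0% = no signal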). The note with it: H69AR lung tumor cells viability, ATP luminescence, 72 h; at 10 µM; stronger effect = lower value.
Assay [4] in a line: reversal of MRP1-mediated doxorubicin resistance, pilot screen, H69AR cells, doxorubicin co-treatment (AID 601). The note with it: CellTiter-Glo, 72 h, at 10 µM; for differential viability (reversal): stronger effect = higher value.
Assay [5] can be described thus: 384-well plate pilot, post-Golgi transport modulator project, inhibition of yeast transport mutant growth (AID 636; in the data active = inhibition above about 31%). Particulars: absorbance 615 nm, about 18 h, stronger effect = higher value.
The nature of assay [6]: growth suppression of yeast trafficking mutant, preliminary HTS, modulators of trafficking downstream of Golgi apparatus project, 1536-format plate, OD 615 nm (AID 637; in the data active = inhibition above about 30%). The note with it: yeast transport mutant growth, absorbance 615 nm, 18 h; stronger effect = higher value.
The nature of assay [7]: SK-BR-3 cell growth inhibitors, pilot screen, 24 h, human (AID 572;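 active = viability at or below 10% of carrier control in both of two separate runs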;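 also: compound exposure lasted between 18 and 24 h rather than exactly 24 h; 100% = carrier-treated control wells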). The note with it: SK-BR-3 viability, CellTiter-Glo luminescence, at 10 µM, stronger effect = lower value.
The nature of assay [8]: OD615 S. cerevisiae growth inhibition, permissive medium, pilot counter-assay, permissive growth control for S. cerevisiae lifespan shortening project (AID 705;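 active = growth inhibition above 25% in both replicates, a cutoff set 3 SD above the mean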). The note with it: OD615, 24 h, at 10 µM, stronger effect = higher value.
Assay [9] in a line: Restrictive medium S. cerevisiae growth inhibition, OD615, pilot screen of yeast lifespan reduction project, restrictive growth control (AID 706;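 active = growth inhibition above a set limit, 3 SD over mean compound inhibition, in both replicates, cut at about 43% in these data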;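 also: modified DeaD lifespan yeast strain shifted to restrictive glucose medium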). Particulars: OD615, 48 h, at 10 µM, stronger effect = higher value.
A short description of assay [10]: viability gain of MRP-1-high H69AR cells under doxorubicin, pilot screen, MRP-1 activator project, CellTiter-Glo, duplicate (AID 807;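 active = viability increase at or above a cutoff of the median across tested compounds plus 3 SD, cut at about 8.5% in these data, passing the limit was not always enough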;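 also: compound pretreatment 18-22 h then 72 h combined with doxorubicin; 0% = doxorubicin alone and 100% = vehicle without doxorubicin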). The note with it: H69AR viability with doxorubicin, CellTiter-Glo luminescence; at 10 µM; stronger effect = higher value.
The nature of assay [11]: growth suppression of beta-catenin knockout HCT116, pilot screen, human colon tumor cells (AID 823;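 active = cell viability at or below a set limit in both duplicate runs, the limit being the all-compound median minus 4 SD, cut at about 23% in these data, passing the limit was not always enough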;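 also: 0% = wells killed by 20 µM Hyamine and 100% = untreated DMSO cell wells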). Particulars: CellTiter-Glo, 60 h, at 10 µM, stronger effect = lower value.
The nature of assay [12]: inhibitors of the yeast RAM network, pilot screen, dse1pr::URA3 reporter, 5-FOA selection (AID 869;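 active = inhibition over a set limit, the all-compound mean plus 3 SD, in both replicate runs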;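 also: 0% = DMSO wells with no growth and 100% = 10 µM 1-NA-PP1 with full growth; RAM network block rescues cells from 5-FOA so hits raise OD615 growth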). Particulars: S. cerevisiae dse1pr::URA3 5-FOA growth, OD615, 2 d, at 10 µM, stronger effect = higher value.
Where [13] appears, read: H69AR cells + 2 uM doxorubicin, measured here: viability with 2 uM doxorubicin, stronger effect = lower value.
[14] abbreviates: H69AR cells, compound alone cytotoxicity.

With `Cc1cccc(-n2c(O)c(C=NCCCN3CCOCC3)c(=O)[nH]c2=O)c1C`, the inhibition – broadly, the relative decrease from the control value, in per cent – is 2% (inactive) in assay [1], 0.8% (inactive) in [5] and -2.7% (inactive) in assay [6]. The viability (usually a read-out of living cells in per cent, often relative to untreated cells) in [2] was 100% (inactive); in assay [3] it was 105% (inactive); in assay [4] (setting [13]) it was 90.7%; in [4] (setting [14]), 105%. The differential viability (reversal) in assay [4] (H69AR cells + 2 uM doxorubicin) is 14.8% (inactive).
For the molecule `CN1CC[C@@]23CCCC[C@@H]2[C@@H]1Cc1ccc(O)cc13`, the inhibition in assay [1] is 1% (inactive); in assay [5], -3.12% (inactive); in assay [6] it was -0.33% (inactive). Also, the viability was 88% (inactive) in assay [7]; 79.4% (inactive) in [2]; 95.8% (inactive) in [3]; 88% in [4] (setting [13]); 95.8% in assay [4] (setting [14]). Further, in [4] (H69AR cells + 2 uM doxorubicin), the differential viability (reversal) was 7.79% (inactive).
Turning to `CC1(C)CC(=O)C=C(NCCN2CCN(C(=O)Cc3ccc(Cl)cc3)CC2)C1`, the figures for the inhibition in [1], in [5] and in assay [6] were 2% (inactive), -0.79% (inactive) and -2.06% (inactive), respectively. Moreover, the viability in [2] was 109% (inactive); in assay [3], 92.4% (inactive); in assay [4] (setting [13]), 95.9%; in assay [4] (setting [14]), 92.4%. The differential viability (reversal) in assay [4] (H69AR cells + 2 uM doxorubicin) was -3.5% (inactive).
For `Cc1cccc(C2=NCC(=O)N(CC(=O)NCc3ccco3)c3sc4c(c32)CCCC4)c1`, the inhibition in assay [1] was 8% (inactive); in [5], -6.49% (inactive); in assay [6] it was 4.6% (inactive). Besides, the values for the viability in assay [7], in assay [4] (setting [13]) and in [4] (setting [14]) were 102% (inactive), 84.4% and 55.9%, respectively. Further, the differential viability (reversal) in [4] (H69AR cells + 2 uM doxorubicin) was -28.5% (inactive).
As to `CCCNC(=O)c1c(N)n(Cc2ccc3c(c2)OCO3)c2nc3ccccc3nc12`, the results for the inhibition in [1], in assay [5] and in [6] were 0% (inactive), -3.2% (inactive) and 0.66% (inactive), respectively. Moreover, the viability is 102% (inactive) in [7]; 21.8% (active) in assay [2]; 43.8% (active) in assay [3]; 36.8% in assay [4] (setting [13]); 43.8% in assay [4] (setting [14]). For the same molecule, the differential viability (reversal) in [4] (H69AR cells + 2 uM doxorubicin) is 6.99% (inactive).
As to `CC[N+]1(C)CCCC(OC(=O)C(O)(c2ccccc2)c2ccccc2)C1` (configuration not stated), the inhibition in assay [1] was 0% (inactive); in assay [5], -5.71% (inactive); in [6], -3.67% (inactive). Besides, the viability in [7] is 81% (inactive); in [2], 76.8% (inactive); in assay [3] it was 101% (inactive); in [4] (setting [13]), 89.6%; in [4] (setting [14]) it was 101%. Also, the differential viability (reversal) in assay [4] (H69AR cells + 2 uM doxorubicin) is 11.1% (inactive).
Turning to `CCC(C)NC(=O)c1c(N)n(CC2CCCO2)c2nc3ccccc3nc12` (configuration not stated), the inhibition in assay [1] is 0% (inactive); in assay [5] it was -0.4% (inactive); in assay [6], 4.92% (inactive). The viability in assay [7] is 93% (inactive); in assay [2], 53.4% (inactive); in [4] (setting [13]) it was 61.5%; in assay [4] (setting [14]), 53.4%. Besides, the differential viability (reversal) in assay [4] (H69AR cells + 2 uM doxorubicin) is -8.02% (inactive).
For `CN1C[C@H](CNC(=O)OCc2ccccc2)C[C@@H]2c3cccc4c3c(cn4C)C[C@H]21`, the inhibition in assay [1] was 4% (inactive). For the same molecule, the viability in assay [2] is 2.42% (active); in assay [3], 66.3% (inactive); in assay [4] (setting [13]) it was 65.2%; in assay [4] (setting [14]), 66.3%. In assay [4] (H69AR cells + 2 uM doxorubicin), the differential viability (reversal) is 1.09% (inactive).
With `[N-]=[N+]=CC(=O)OC[C@H](N)C(=O)O`, the inhibition is 0% (inactive) in [1], 1.56% (inactive) in assay [5] and 1.83% (inactive) in assay [6]. Besides, the viability was 99% (inactive) in [7]; 96.5% (inactive) in assay [2]; 88.5% (inactive) in assay [3]; 106% in assay [4] (setting [13]); 88.5% in assay [4] (setting [14]). The differential viability (reversal) in assay [4] (H69AR cells + 2 uM doxorubicin) is -17.2% (inactive).
For `CN(C)CCN=Cc1c(O)n(-c2cccc3ccccc23)c(=O)[nH]c1=O`, the inhibition in assay [1] is 6% (inactive); in assay [5] it was -5.87% (inactive); in assay [6] it was 1.9% (inactive). In addition, the viability in [2] is 103% (inactive); in assay [3], 105% (inactive); in [4] (setting [13]), 92.8%; in [4] (setting [14]), 105%. In addition, in assay [4] (H69AR cells + 2 uM doxorubicin), the differential viability (reversal) is 11.9% (inactive).
In the case of `Cc1ccc(Cn2c(C)c3cnn(CC(=O)N4CCC5(CC4)OCCO5)c(=O)c3c2C)cc1`, the inhibition is 0% (inactive) in assay [1], -0.81% (inactive) in assay [5] and -1.09% (inactive) in [6]. The viability in assay [7] was 97% (inactive); in [2], 98% (inactive); in assay [4] (setting [13]) it was 100%; in assay [4] (setting [14]), 53.8%. Also, the differential viability (reversal) in [4] (H69AR cells + 2 uM doxorubicin) was -46.2% (inactive).
Take `CN1CCN(C(=O)COc2ccc(-c3nc4ccccc4s3)cc2)CC1`: the values for the growth inhibition in [8] and in assay [9] were -5.45% (inactive) and 10.8% (inactive), respectively. Also, in assay [10], the viability increase was -4.38% (inactive). Moreover, in assay [11], the viability was 66.1% (inactive). In addition, in assay [12], the inhibition is 2.09% (inactive).
Consider `O=C(CN1CCN(Cc2cccc(Cl)c2)C1=O)N1CCC2(CC1)OCCO2`, for which the inhibition is 2% (inactive) in assay [1], -3.12% (inactive) in [5] and -2.7% (inactive) in assay [6]. For the same molecule, the viability was 87.6% (inactive) in assay [2], 89.5% (inactive) in assay [3], 91.7% in assay [4] (setting [13]) and 89.5% in assay [4] (setting [14]). Besides, the differential viability (reversal) in [4] (H69AR cells + 2 uM doxorubicin) is -2.12% (inactive).
Regarding `C[C@H]1CCC/C=C/C2C[C@H](O)CC2[C@H](O)/C=C/C(=O)O1` (some centres not stated), the inhibition was 0% (inactive) in assay [1], -2.08% (inactive) in [5] and 0% (inactive) in assay [6]. For the same molecule, the viability in [7] was 120% (inactive); in [2] it was 7.17% (active); in assay [4] (setting [13]), 1.34%; in assay [4] (setting [14]) it was 1.93%. Further, in [4] (H69AR cells + 2 uM doxorubicin), the differential viability (reversal) was 0.59% (inactive).
As to `CCOC(=O)C1SC2(C(F)F)CC1(O)c1c(c(OC)c3occc3c1OC)O2` (configuration not stated), the inhibition was 0% (inactive) in assay [1], -4.73% (inactive) in assay [5] and 0.73% (inactive) in assay [6]. Further, the viability is 91% (inactive) in [7]; 93.3% (inactive) in [2]; 104% (inactive) in assay [3]; 80.9% in assay [4] (setting [13]); 104% in [4] (setting [14]). Further, the differential viability (reversal) in [4] (H69AR cells + 2 uM doxorubicin) is 22.9% (inactive).
With `O=C(Cn1cc(C(=O)c2ccccc2)c2ccccc21)NCc1ccco1`, the inhibition in assay [1] is 2% (inactive); in assay [5] it was 2.47% (inactive); in assay [6], 6.51% (inactive). In addition, the viability in assay [2] was 47.3% (inactive); in assay [3] it was 22.6% (active); in assay [4] (setting [13]) it was 69.8%; in assay [4] (setting [14]), 22.6%. For the same molecule, in assay [4] (H69AR cells + 2 uM doxorubicin), the differential viability (reversal) is -47.2% (inactive).
